# Several values for one entry are separate records, joined by “and”; a condition that tells them apart may be missing. Equal values may be shown once. Out of some 640,000 compounds screened, about 9,300 (1.5%) were called active. What follows is part of a selection rich in actives, with near analogues and random picks from the rest. Values without a mark were called inactive. Rule as the data show it: active = inhibition above about 32%; inactive = the rest.
# Experiment: TEAD-YAP interaction inhibition, primary screen, TEAD-YAP interaction inhibitor project, luminescence, HEK-TIYL cells (AID 1259422);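 also: 0% = median of test compound wells and 100% = reference inhibitor wells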
# Details: TEAD-Gal4/YAP UAS-luciferase luminescence, at 9.12 µM, hits give high values
row,Structure (SMILES),inhibition
1,CC(=O)Nc1ccc(NC(=O)C(=O)NCc2ccc(F)cc2)cc1,0.35%
2,O=C(Nc1ccc(-c2cn3ccccc3n2)cc1)c1ccc(Br)cc1,-5.14%
3,CC(=O)Nc1ccc(NC(=O)c2sc3nc4c(cc3c2N)CCCCCC4)cc1,-8.57%
4,O=C(Nc1ccc(Br)cn1)c1ccccc1Cl,-0.48%
5,Cc1ccc(C2CC(=O)C3=C(C2)Nc2ccccc2N(C(=O)C(F)(F)F)C3c2cccc(Br)c2)cc1 (stereo not drawn),7.36%
6,O=C(NCCCNc1ccc([N+](=O)[O-])cc1Cl)c1ccc(Cl)cc1,3.65%
7,CC(C)n1cnc2c(NCCCN3CCCC3=O)nc(Nc3ccc(-n4ccnc4)cc3)nc21,44.4% (active)
8,COc1cccc(-c2cnc3ccc(NCc4ccco4)nn23)c1,8.66%
9,COc1ccc(C2=NOC(C(=O)NCCc3ccccc3)C2)cc1OC (stereo not drawn),-5.18%
10,Cc1cc(Nc2nc3ccccc3n3nnnc23)n(-c2ccc([N+](=O)[O-])cc2)n1,29.3%
11,CC1=C(C(=O)NCc2cccs2)C2(CCCCC2)OC1=O,13.8%
12,CSc1cccc(Nc2nc3ccccc3n3cnnc23)c1,-29.4%
13,CSC1=C(C#N)C(c2ccccc2[N+](=O)[O-])C2=C(CC(C)(C)CC2=O)N1 (stereo not drawn),15.7%
14,C/C(=C\c1ccccc1)C(=O)Nc1ccccc1C(=O)O,36.6% (active)
15,CCCC(=O)NC(c1ccccc1OC)c1cc([N+](=O)[O-])c2cccnc2c1O (stereo not drawn),20.6%
16,COc1cccc(C(=O)/C=C\Nc2ccc(S(=O)(=O)Nc3nc(C)cc(C)n3)cc2)c1,-30.1% and -6.6%
17,CCCCNC(=O)C(=O)NCC1COc2ccccc2O1 (stereo not drawn),-0.58%
18,CCOC(=O)C1=C(C)NC2=C(C(=O)CC(C)(C)C2)C1c1cccs1 (stereo not drawn),7.66%
19,O=c1oc2ccccc2cc1-c1nnc(-c2ccccc2)o1,-51.9%
20,Cc1ccc2sc(-c3ccc(NC(=O)C(C)C)cc3)nc2c1,-16.9%

row,Structure (SMILES),inhibition
1,CC(C)N1CCC(N2CCN(Cc3nc(-c4ccccc4)cs3)CC2CCO)CC1 (stereo not drawn),-5.11%
2,CC(=O)O[C@@H]1C[C@H](c2ccc(F)cc2)N(C)C1=O,3.54%
3,Cc1c(C(=O)N2CCN(Cc3ccc4c(c3)OCO4)CC2)sc2ncn(CC(=O)Nc3cccc(C(F)(F)F)c3)c(=O)c12,-1.1%
4,O=c1oc2ccccc2cc1-c1cn(-c2ccccc2)c(=S)[nH]1,72.7% (active)
5,OCC1CCCN1c1nc(NC2CC2)c2ncn(-c3ccccc3)c2n1 (stereo not drawn),-46.6%
6,O=C(NNc1ccc([N+](=O)[O-])cc1[N+](=O)[O-])c1cc2ccccc2cc1O,8.71%
7,Cc1ccc(-c2ncn(-c3ccc(Nc4nccc(-c5cc(C#N)cc(N6CCCC(O)C6)c5)n4)cc3)n2)cn1 (stereo not drawn),-6.62%
8,Oc1c(CN2CCCC2)cc(COCc2ccccc2)c2cccnc12,63% (active)
9,C=CCN(CC=C)C(=O)/C=C/c1cccc([N+](=O)[O-])c1,7.6%
10,COc1ccc(/C=C/C(=O)NCCOc2ccc(Cl)cc2)cc1OC,-6.87%
11,COc1ccc(CCNC(=O)CSc2cn(C)c3ccccc23)cc1OC,-1.21%
12,COc1cc(C(=O)N/N=C/c2c(Cl)[nH]c(=O)n2-c2ccccc2)cc(OC)c1OC,72.6% (active)
13,CCCCC(=O)NC(c1ccc(OC)c(OC)c1)c1ccc2cccnc2c1O (stereo not drawn),89.2% (active)
14,COc1ccc2c(c1OC)C(=O)N(c1ccc(O)cc1)C2,67.1% (active)
15,CCCOC(=O)c1ccc(NC(=O)c2cc(OC)c(OC)c(OC)c2)cc1,-1.39%
16,CCOC(=O)C1=C(C)N(c2ccc(C)c(C)c2)C(=O)/C1=C\c1cccs1,3.05%
17,Cn1c(=O)c2c(nc(N(CCO)CCO)n2Cc2cccc3ccccc23)n(C)c1=O,-5.12%
18,COc1cc(OC)cc(-n2nc(C(=O)N3CCN(c4cccc(Cl)c4)CC3)c3ccccc3c2=O)c1,9.86%
19,COc1ccc(-n2cnc3cc(C(=O)NCc4ccccc4OC)ccc32)cc1,4%
20,COc1cccc(C(=O)NC2(C(F)(F)F)NC(=O)N(c3ccccc3)C2=O)c1 (stereo not drawn),8.83%

row,Structure (SMILES),inhibition
1,CCCNC(=O)CCCc1nc(-c2ccc(Cl)cc2)no1,25.2%
2,COc1ccc(NS(=O)(=O)c2cc(NC(=O)CCCNC(N)=O)ccc2OC)cc1,5.83%
3,Cc1cc(Nc2ccc(N3CCOCC3)cc2)nc(NCc2ccc3c(c2)OCO3)n1,38.4% (active)
4,COc1ccc(-n2nc3c(c2NC(=O)c2cccc(OC)c2OC)CS(=O)C3)cc1 (stereo not drawn),-1.38%
5,O=C(CNS(=O)(=O)c1cccc2nonc12)NCc1ccccc1,8.04%
6,O=[N+]([O-])c1ccc2oc(-c3cccc(O)c3)nc2c1,73.9% (active)
7,CC(C)(C)c1ccc(OCC(=O)Nc2ccccc2[N+](=O)[O-])cc1,2.77%
8,COc1ccccc1-c1cc(C(F)(F)F)nc(S(=O)(=O)CCCC(=O)Nc2sc(C(N)=O)c(C)c2C(=O)OC(C)C)n1,-2.08%
9,COc1cc(C(=O)Nc2ccc(Nc3nc(C)cc(N4CCCC4)n3)cc2)cc(OC)c1OC,35.6% (active)
10,Cc1csc(C(C#N)C(=O)COC(=O)c2sc3cc(F)ccc3c2Cl)n1 (stereo not drawn),-0.66%
11,COc1ccc(C2CC(=O)NC3=C2C(=O)CC(c2ccccc2Cl)C3)cc1 (stereo not drawn),6.64%
12,CN(C)C(=O)c1cc(-c2cn[nH]c2)ccc1NC(=O)OCc1ccccc1,-2.11%
13,O=C(NCCc1ccccc1)c1cc(Sc2ccccc2Cl)nc2ccccc12,-11.2%
14,O=C(Cn1cnc2c(nnn2-c2cccc(F)c2)c1=O)N1CCCCC1,6.15%
15,CCCNc1ccc2ncc(-c3ccco3)n2n1,3.49%
16,O=c1c(-c2ccccc2)[n+]([O-])c2ccccc2n1OCc1ccccc1Cl,-9.42%
17,CC12C=CC3(O1)C(C(=O)N(CC1CCCO1)C3C(=O)NC1CCCCC1)C2C(=O)Nc1ccc(Cl)c(Cl)c1 (stereo not drawn),2.66%
18,CC(=O)N1CCC(N(C(=O)CSCCNC(=O)c2ccccc2Cl)C2CC2)CC1,2.5%

# Reference: PubChem BioAssay AID1259422 (The Scripps Research Institute Molecular Screening Center, 2018)
